# Most compounds without a hit are left out; they make up all but 2.4% or so of the library.
# D2 ag-1 – D2 dopamine receptor (human) agonism | HEK293 T-REx D2 cells, calcium flux agonist mode | P14416 | activation, % at 2 µM | 340,000 tested, 0.53% active;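 active = activation over 3 SD above normal in the single-dose calcium agonist read, cut at about 30% in these data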; note: 0% is about no effect
# Target sequence (P14416 whole entry, looked up): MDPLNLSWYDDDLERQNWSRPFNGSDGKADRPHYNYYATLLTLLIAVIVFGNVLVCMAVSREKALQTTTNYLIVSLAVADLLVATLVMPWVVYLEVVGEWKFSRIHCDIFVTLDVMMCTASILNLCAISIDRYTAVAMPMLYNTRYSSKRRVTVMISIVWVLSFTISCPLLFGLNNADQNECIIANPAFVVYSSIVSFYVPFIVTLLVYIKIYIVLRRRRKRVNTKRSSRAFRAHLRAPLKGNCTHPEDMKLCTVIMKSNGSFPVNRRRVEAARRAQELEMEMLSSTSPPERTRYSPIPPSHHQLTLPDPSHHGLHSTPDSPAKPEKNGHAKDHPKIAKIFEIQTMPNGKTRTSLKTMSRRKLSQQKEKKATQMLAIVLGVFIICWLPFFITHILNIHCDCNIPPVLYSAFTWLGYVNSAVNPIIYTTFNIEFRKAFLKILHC
#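 Agonism is scored from calcium flux in a force-coupled, inducible HEK293 cell line expressing D2, read kinetically for 180 s after compound addition against dopamine controls.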
# D2 antag – D2 dopamine receptor (human) antagonism; 340,000 tested, 2% active; P14416; AID 485344; inhibition, % at 10 µM; HEK293 TREx D2 cells, calcium flux, dopamine EC80; in the data active = inhibition above about 30%; inactive = below that, where a call was filed; note: 0% is about no effect
#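 HEK293 T-REx D2 cells, tet-induced, calcium dye no-wash. Cpd pintool add, 180 s kinetic, then EC80 DA, 180 s kinetic. Ca flux read.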
# D2 ag-2 – agonists of human D2 dopamine receptor (beta-arrestin); DiscoveRx PathHunter D2 beta-arrestin, luminescence, 90 min; 100% = 57 uM dopamine signal; activation, % (no concentration beside the values); 360,000 tested, 0.084% active; AID 624465; in the data active = activation above about 40%; inconclusive = between about 15% and that limit
#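 DiscoveRx PathHunter D2 beta-arrestin cells (2,100/well) attached overnight, then compound-stimulated 90 min at 37 C in HBSS/10 mM HEPES/0.1% Tween-20 buffer; beta-galactosidase complementation read by luminescence after 1 h at ambient temperature. Dopamine 57 uM final (EC100) as control.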
# D2 PAM-1 – positive allosteric modulators of human D2 dopamine receptor; P14416; DiscoveRx D2 beta-arrestin cells, luminescence, 90 min; 100% = 57 uM dopamine signal; potentiation, % (concentration not given with the values); 360,000 tested, 0.23% active; AID 624464; in the data active = potentiation above about 50%; inconclusive = mostly about 30% to 49%
#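 PathHunter beta-arrestin assay in DiscoveRx D2 cells. Compounds were added with an EC20 of dopamine (50 nM final) for 90 min at 37 deg C. Luminescence was read 1 h after detection reagent, with 57 uM dopamine as the EC100 control.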
# D2 PAM-2 – D2 dopamine receptor (human) potentiation. potentiation, % at 10 µM. HEK293 T-REx D2, calcium flux, EC20 dopamine potentiation. AID 485347. P14416. 340,000 tested, 0.34% active;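 active = potentiation over 3 SD above the plate norm, cut at about 30% in these data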; note: 0% is about no effect
#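 Calcium flux readout, no-wash dye, 1 read/s. Inducible HEK293 Trex D2 line, overnight 30 C. Compound alone 180 s (agonist flags), then EC20 dopamine, another 180 s to score potentiation.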
# Active calls of the source: *; ? = inconclusive; nt = no result given; ! = a repeat was not active.
SMILES,D2 ag-1,D2 antag,D2 ag-2,D2 PAM-1,D2 PAM-2
COc1ccc(CN2CCc3c(c(=O)n4ncc(C(=O)N5CCN(c6ccccc6F)CC5)c4n3C)C2)cc1,nt,nt,nt,nt,3.2
Cc1cccc(C(=O)NC(=S)NNC(=O)c2cccs2)c1,29.3,21.7,-4.3,-26.5,-10.9
COc1ccc(NC(=O)CNC(=O)Cc2cccc3ccccc23)c(OC)c1,0.1,-20.3,1.9,-8.0,-3.7
COc1ccc(Cl)cc1NC(=O)c1noc2c1CCCC2,1.1,31.3*,-5.6,-3.6,18.4
COc1cc(C(=S)N2CCOCC2)ccc1OC(=O)c1ccc([N+](=O)[O-])cc1[N+](=O)[O-],0.5,5.5,59.2*,60.7*,-2.3
CCN(CC)C(=O)C(C)OC(=O)c1ccc(O)cc1 (stereo not drawn),-0.2,30.3*,0.7,3.1,12.1
Cc1nc(NCc2ccco2)[nH]c(=O)c1CCC(C)C,3.4,30.3*,12.0,11.2,nt
CC1Oc2ccccc2C=C1/C=C1/SC(N2CCOCC2)=NC1=O (stereo not drawn),-0.1,-7.9,-0.7,-1.2,35.8*
CCOc1ccc(N(C(=O)c2snc(C(N)=O)c2N)C(C(=O)NC2CCCC2)C(C)C)cc1 (stereo not drawn),-1.0,-5.0,-2.6,-6.8,31.0*
O=C1N[C@@H](Cc2cnc[nH]2)C(=O)N2CCC[C@@H]12,2.2,45.2*,-5.6,-4.8,-1.1
C=CCn1c(O)c(C(CC)=NCc2cccnc2)c(=O)[nH]c1=O,0.2,42.0*,-3.6,3.7,6.0
COc1ccccc1CN1C[C@@H]2C[C@@H](c3ccccc3C)N3CCC[C@@]23C1=O,-0.8,-2.9,-5.0,-10.3,-1.7
Cc1c(O)ccc(NS(=O)(=O)c2ccccc2)c1C,-0.5,11.7,-0.4,-1.9,10.1
CC(c1ccco1)N(C(=O)c1ccc(Cl)s1)c1ccccn1 (stereo not drawn),33.8*,-33.1,8.2,5.3,-6.4
Cc1cccc(/C=C2/Sc3ccc(C(=O)N4CCOCC4)cc3NC2=O)c1,0.3,-29.4,-4.4,-3.0,1.9
COc1cc(C2=NOC(C(=O)Nc3ccc4c(c3)OCO4)C2)cc(OC)c1OC (stereo not drawn),-1.1,-2.8,-0.1,4.9,10.6
COc1cccc(-c2cc(C(F)(F)F)nc(NCCc3ccc(OC)c(OC)c3)n2)c1,0.9,nt,nt,nt,-4.7
COc1cc2c3nc4n(c(=O)c3n(CC(=O)N3CCCC3)c2cc1OC)CCS4,nt,nt,-2.6,-1.0,nt
CCCc1nc2ccc(NC(=O)c3ccco3)cc2c(=O)n1Cc1ccc(Cl)cc1,-0.1,-0.3,-3.1,-6.4,45.2*
N#Cc1ccc(S(=O)(=O)N2CCCCC2c2cc(C(=O)NCc3cccnc3)no2)cc1 (stereo not drawn),nt,nt,-1.3,2.8,nt
COc1cc(C(=O)OCc2ccccc2C#N)ccc1OCC(=O)N1CCOCC1,0.0,16.5,4.5,-3.1,5.9
CN1CCc2c(sc3c2C(=O)NC(c2ccc4c(c2)OCO4)N3)C1 (stereo not drawn),0.4,32.2*,-2.3,-25.6,-21.1
O=C(CNC(=O)OCc1ccccc1)NCC(=O)NC(Cc1c[nH]c2ccccc12)C(=O)O (stereo not drawn),nt,nt,-5.6,-7.2,nt
Cc1ccc(N2CC(C(=O)OCC(=O)Nc3cc(C)on3)CC2=O)c(C)c1 (stereo not drawn),0.2,-4.6,-3.4,-13.1,-5.3
CCN(CC)c1ccc2c(c1)oc(=O)c1c(Cl)cc(=O)oc12,47.7*,51.4*,-5.0,-32.8,-4.5
SMILES,D2 ag-1,D2 antag,D2 ag-2,D2 PAM-1,D2 PAM-2
COc1ccc(N2CC(NC(=O)C3CCCCC3)CC2=O)cc1 (stereo not drawn),-4.9,nt,nt,nt,3.2
COc1ccc(C(=O)C2CCCN(C/C=C/c3ccccc3OC)C2)c(OC)c1 (stereo not drawn),-0.5,85.6*,-2.3,-8.5,-22.3
CSCCC(NC(=O)c1ccco1)C(=O)O (stereo not drawn),0.6,-12.4,-2.3,-5.8,31.4*
CNC(=O)c1cc(NC(=O)N(CCC#N)CCN(C(=O)NC(Cc2ccccc2)C(=O)NC(CC(C)C)C(=O)NC)c2ccccc2)ccc1OC (stereo not drawn),nt,nt,-1.7,-17.3,nt
CCOC(=O)N1CCC2(CC1)OC(=O)C(C)=C2C(=O)NCc1cccc(OC)c1,6.2,nt,nt,nt,6.3
COc1ccc(-c2[nH]ncc2/C=N/NC(=O)c2ccc(Br)cc2)c(OC)c1,-0.7,48.3*,-7.0,-9.6,-26.8
O=c1[nH]c(C2CCCN(S(=O)(=O)Cc3ccccc3)C2)nc2c1nnn2Cc1cccc(Cl)c1 (stereo not drawn),nt,nt,-6.8,-3.3,-5.4
c1ccc(-c2noc(CSc3nc4ccccc4o3)n2)cc1,-0.7,-3.3,0.6,-7.4,-4.8
CCSc1nnc(NC(=O)c2c(C)noc2C)s1,0.3,-7.1,-3.7,-13.1,4.9
CCN(CC)S(=O)(=O)c1cc(NC(=O)C(C)N2CCN(Cc3ccc4c(c3)OCO4)CC2)ccc1C (stereo not drawn),-0.7,84.3*,-4.8,-53.2,-25.8
Cc1ccc(-c2nc(N3CCCC(C)C3)c3ccccc3n2)cc1 (stereo not drawn),nt,nt,nt,nt,16.1
CN(C)CCCNC(=O)/C(=C\c1ccc(-c2cccc([N+](=O)[O-])c2)o1)NC(=O)c1ccccc1,1.0,36.9*,0.2,-10.3,-0.9
CCCSc1ccc([C@@H]2[C@@H]3C(=O)N(C)C(=O)[C@@H]3[C@]3(C(=O)OC)CCCCN23)cc1OC,1.5,35.5*,-1.5,-11.1,3.6
COC(=O)c1ccc(OCCN2CCCCCC2)cc1,-1.0,55.0*,3.9,-22.1,-30.7
Cn1c(=O)oc2cc(S(=O)(=O)NCCC(=O)NCCc3ccc(Cl)cc3)ccc21,-0.1,59.1*,0.5,-25.2,-11.8
Cc1ccc(-n2nc(C(=O)Nc3ccc(Cl)cn3)c3c4ccccc4n(C)c3c2=O)cc1,-0.1,nt,nt,nt,16.2
COc1cccc(/C=N/N2C(=O)CSC2=S)c1O,-0.2,10.3,4.9,-2.1,-1.9
COc1cc(CNCCCN2CCOCC2)cc(Br)c1OCc1ccc(Cl)cc1,3.2,-1.6,4.2,2.5,-5.9
Cc1ccccc1NC(=O)C1CCN(S(=O)(=O)c2cccc3nonc23)CC1,-2.3,4.6,-3.5,0.3,44.0*!
CCc1ccccc1OCCCCN1CCCC1,1.9,46.5*,-5.5,-38.0,-18.3
COc1ccc(NC(=O)c2ccc(CN3C(=O)CCn4nc(C)cc43)cc2)c(OC)c1,-0.3,nt,nt,nt,3.8
COc1ccc(OC)c(NC(=O)COCc2cc(-c3ccco3)on2)c1,-1.8,nt,nt,nt,-5.8
Cc1ccc(CN2CCSc3ccc(C(=O)NC4CCN(Cc5ccccc5)CC4)cc32)cc1,0.0,73.9*,-4.6,-13.1,nt
COc1cccc(C2/C(=C(\O)c3ccc4c(c3)OCO4)C(=O)C(=O)N2CCN(C)C)c1OC (stereo not drawn),-2.3,41.0*,-3.5,-9.8,4.2
CC1=Nc2ccc(C)cc2/C1=C/c1c(N)n2oc(C)cc2nc1=O,1.1,60.6*!,-1.5,-3.3,4.4
CC(C)C(NC(=O)C12CC3CC(CC(C3)C1)C2)C(=O)NC1=NCCS1 (stereo not drawn),0.2,-5.9,nt,nt,15.3
COc1cccc(Nc2sc(C(=O)c3ccc(F)cc3)c(N)c2C(=O)NCc2ccc(C)cc2)c1,1.2,nt,nt,nt,-0.4

# Screening data (PubChem)
